Compound activity as filed in PubChem BioAssay.
Most compounds without a hit are left out; they make up all but 11% or so of the library.
3T3 cytotox: Cytotoxic Profiling in NIH 3T3 Cell Line of Diverse Libraries Using Quantitative High-Throughput Screening. NIH 3T3 viability, CellTiter-Glo ATP luminescence, 48-72 h. actives 4.3% (n = 94,000). AID 1345082, 2018. Potency, µM (highest dose often 96.7 µM), without a hit: at the top dose activity change, negative = cytotoxicity, usual class: inhibitors; active = well fitted curve in the direction sought with a large enough effect; inconclusive = small, poorly fitted or top-dose-only effect, or another doubt; inactive = no such curve, though single readings can be large; an effect the other way counts as inactive or inconclusive; note: % is set by controls: 0 for no effect and ±100 for the full control effect; nearly all actives have a fitted effect of over 55% in size
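Cells were seeded at 400 per well, treated with pin-transferred compound, and kept 48 or 72 hr at 37 °C before CellTiter-Glo addition and luminescence imaging of cellular ATP.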
FLuc inh: Firefly luciferase inhibition profiling of diverse chemical library using quantitative high-throughput screening. Potency, µM (doses to about 115 µM), hits mostly inhibitors. purified P. pyralis luciferase, luminescence, biochemical. Luciferin 4-monooxygenase (Photinus pyralis), P08659. actives 2.5% (n = 76,000); active = well fitted curve in the direction sought with a large enough effect; inconclusive = small, poorly fitted or top-dose-only effect, or another doubt; inactive = no such curve, though single readings can be large; an effect the other way counts as inactive or inconclusive; note: % is set by controls: 0 for no effect and ±100 for the full control effect; nearly all actives have a fitted effect of over 65% in size
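Purified P. pyralis luciferase (10nM final) in 50mM Tris acetate pH 7.5, 10mM Mg acetate, 0.01% Tween-20, 0.05% BSA with 10uM D-luciferin and 10uM ATP. Compounds titrated qHTS. Luminescence imaged on CCD.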
hNpr1 antagonist: Natriuretic polypeptide receptor (hNpr1) antagonism - Primary qHTS; actives 1.6% (n = 76,000); HEK293 hNpr1 GloSensor cGMP, ANP-stimulated luminescence; Atrial natriuretic peptide receptor 1 (Homo sapiens), P16066; AID 1347048, 2019; Potency, µM (highest dose often 46.3 µM), for inactives: at the top dose activity change, negative = inhibition, hits mostly inhibitors; note: % is set by controls: 0 for no effect and ±100 for the full control effect; nearly all actives have a fitted effect of over 60% in size
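HEK293 cells stably expressing human Npr1 and cGMP GloSensor pGS-40F, loaded 2 h with 2% GloSensor reagent, given compound 30 min at room temperature. Luminescence read before and 20 min after 0.1 nM hNppA.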
HEK293 tox: Cytotoxic Profiling in HEK 293 Cell Line of Diverse Libraries Using Quantitative High-Throughput Screening; HEK 293 viability, ATP luminescence (CellTiter-Glo), 48-72 h; Potency, µM (highest dose often 115 µM), for the others: at the highest dose activity change, negative = cytotoxicity, most hits filed as inhibitors; actives 6.6% (n = 94,000); active = well fitted curve in the direction sought with a large enough effect; inconclusive = small, poorly fitted or top-dose-only effect, or another doubt; inactive = no such curve, though single readings can be large; an effect the other way counts as inactive or inconclusive; note: % is set by controls: 0 for no effect and ±100 for the full control effect; nearly all actives have a fitted effect of over 60% in size
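Cells seeded first (HEK 293, 250 cells/well), then compound added by pintool. Incubation ran 48 or 72 hr at 37 degree Celsius. CellTiter-Glo was added and luminescence imaged after 10 min at room temperature.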
Npr1 antag conf: Natriuretic polypeptide receptor (hNpr1) antagonism - Confirmation; shares compounds with hNpr1 antagonist; HEK293 hNpr1 cGMP GloSensor luminescence, ANP-stimulated; Potency, µM (top dose mostly 57.6 µM), for inactives: at the top dose activity change, negative = inhibition, hits mostly inhibitors; actives 76% (n = 1,400); AID 1347044, 2019; note: nearly all actives have a fitted effect of over 70% in size
NPR2 antag: Natriuretic polypeptide receptor (hNpr2) antagonism - Subtype selectivity assay | actives 67% (n = 1,400) | Potency, µM (highest dose often 57.6 µM), without a hit: top-dose activity change, negative = inhibition, actives largely listed as inhibitors | HEK293 hNpr2 GloSensor cGMP luminescence, CNP-stimulated | shares compounds with hNpr1 antagonist; note: nearly all actives have a fitted effect of over 70% in size
FLuc inh counter: Natriuretic polypeptide receptor (hNpr1) antagonism - Confirmation firefly luciferase (FLuc) inhibition counterscreen | purified FLuc enzyme, luminescence, Km substrate | actives 0.7% (n = 1,400) | shares compounds with hNpr1 antagonist | AID 1347047, 2019 | Potency, µM (series often up to 57.6 µM), inactives show top-dose activity change, negative = inhibition, usual class: inhibitors; active = well fitted curve in the direction sought with a large enough effect; inconclusive = small, poorly fitted or top-dose-only effect, or another doubt; inactive = no such curve, though single readings can be large; an effect the other way counts as inactive or inconclusive; note: 0% is about no effect
GloSensor cGMP: Natriuretic polypeptide receptor (hNpr1) antagonism - Counterscreen GloSensor control cell line; HEK293 GloSensor cGMP, SNP-stimulated, luminescence; shares compounds with hNpr1 antagonist; Potency, µM (highest dose often 57.6 µM), without a hit: at the highest dose activity change, negative = inhibition, hits mostly inhibitors; actives 69% (n = 1,400); AID 1347051, 2019; note: % is set by controls: 0 for no effect and ±100 for the full control effect; nearly all actives have a fitted effect of over 70% in size
Active calls of the source: *; i = inactive; ? = inconclusive; . = no result given; [ ] = dose if it differs, or a comment. Unless noted, calls come from the whole dose curve. Potency is the fitted concentration of half-maximal effect.

SMILES	3T3 cytotox	FLuc inh	hNpr1 antagonist	HEK293 tox	Npr1 antag conf	NPR2 antag	FLuc inh counter	GloSensor cGMP
COc1cccc(C(=O)N2CCc3onc(-c4cccc(F)c4)c3C2)c1OC	?	i	10µM*	20µM*	22µM*	22µM*	0%	19µM*
COc1cc(CN2CCC(C)(c3noc(C4CCOCC4)n3)CC2)cc(OC)c1	-8%	i	?	-4%	?	?	0%	3%
CC(C)c1ccc(CC(=O)N2CCCc3ncc(C(=O)N(C)c4ccccc4)cc32)cc1	?	i	?	?	35µM*	44µM*	0%[86.2 µM]	44µM*
COc1ccc(C(=O)NC2CCCN(c3cc(-c4ccc(Cl)cc4)[nH]n3)C2)c(C)c1 (stereo unspecified)	-28%	i	?	-29%	?	?	-2%	?
COC1C(=O)N(c2cccc(F)c2)C12CCN(C(=O)Cc1cccc(F)c1)CC2 (stereo unspecified)	-28%	.	.	?	.	.	.	.
CC1(C)[C@H](Cc2cc(CCO)on2)C[C@@H]1NCc1cccnc1	-28%[174 µM]	i	-1%[70.6 µM]	-11%[172 µM]	.	.	.	.
COc1ccc(-c2cc(N3CCN(C(=O)c4ccc(OC)cc4OC)CC3)n[nH]2)cc1	?	i	?	?	27µM*	22µM*	-1%	22µM*
O=C(NCc1ccccc1)c1ccc2c(c1)OCCN(c1ccccc1)C2	?	i	?	?	?	?	-1%[86.2 µM]	?
C#CCNC(=O)C1CCCN1c1nccc(Nc2ccc(C)cc2)n1 (stereo unspecified)	-24%[138 µM]	.	.	?	.	.	.	.
O=C(c1ccc(C(F)(F)F)cc1)N1CCCC(C(=O)N2CCC(N3CCOCC3=O)CC2)C1 (stereo unspecified)	-5%	.	.	-5%	.	.	.	.
Cc1nn2c(c1-c1ccccc1Oc1ccccc1)N(Cc1cccc(C#N)c1)CCC2	8.9µM*	i	3.2µM*	8.9µM*	2.2µM*	4.4µM*	-3%[86.2 µM]	1.8µM*
Cc1cnc(CCNC(=O)NCC(C)C)n1C1CCCCCC1	-32%	.	.	-3%	.	.	.	.
CC1(COc2ccccc2)COc2ccc(C(=O)N3CCOCC3c3ccncc3)cc2N1 (stereo unspecified)	?	i	-25%	?	?	?	4%	?
COc1ccc(-c2ccc3c(n2)CN(Cc2csc(C)n2)C(=O)CO3)cc1F	?	i	-11%[70.6 µM]	?	.	.	.	.
COc1ccc(-n2nc(C3CCN(Cc4cccc5ccccc45)CC3)[nH]c2=O)cc1	?	i	11µM*	?	24µM*	24µM*	0%	27µM*
CC1=NS(=O)(=O)N(C)C=C1C(=O)OCc1nc(Cc2ccc(C)cc2)no1	-22%	i	11µM*	-27%	22µM*	?	2%	19µM*
O=C(CCCc1ccccc1)N1CCC2(CC1)CC(Cc1nc(-c3cccnc3)no1)CCO2 (stereo unspecified)	?	i	16µM*	35µM*	22µM*	19µM*	2%	19µM*
O=C(NC1CCCCC1)N1CCC(c2noc(-c3ccccc3)n2)C1 (stereo unspecified)	?	i	18µM*	?	27µM*	?	0%	27µM*
COc1cccc(CCC(=O)N2CCC(n3cc(-c4nc(-c5ccccc5)no4)nn3)C2)c1 (stereo unspecified)	?	?	14µM*	?	22µM*	24µM*	-29%	22µM*
O=C(N[C@H]1CO[C@H]2[C@@H]1OC[C@@H]2n1nnnc1Oc1ccccc1)c1ccc(C(F)(F)F)cc1	?	i	10µM*	?	11µM*	12µM*	-1%	9.7µM*
O=C(C1CCCN1c1nccc(Nc2ccccc2F)n1)N1CCOCC1 (stereo unspecified)	-14%	.	.	5%	.	.	.	.
CCCCn1c(CN(C)Cc2cnn(-c3ccccc3C)c2)cnc1S(=O)(=O)CC	?	i	-16%	?	.	.	.	.
O=C(CCC1CCCC1)N1CCC2(CC1)CC(CO)N(C(=O)c1ccccc1)C2 (stereo unspecified)	-37%	.	.	?	.	.	.	.
Clc1ccc(C2CN(c3cc(C4CC4)ncn3)CCO2)cc1 (stereo unspecified)	?	i	11µM*	25µM*	19µM*	22µM*	0%	17µM*
Cn1cc(CC(=O)N2CCCc3ncc(C(=O)NCCc4ccccn4)cc32)c2ccccc21	?	i	-6%	?	.	.	.	.
SMILES	3T3 cytotox	FLuc inh	hNpr1 antagonist	HEK293 tox	Npr1 antag conf	NPR2 antag	FLuc inh counter	GloSensor cGMP
Cc1ccc(OCCC2CCN(C(=O)Cc3cccnc3)C2)cc1 (stereo unspecified)	-29%	i	?	?	?	?	-5%	?
CN(C1CCc2nn(CC3CC3)c(=O)n2CC1)S(=O)(=O)c1ccc2c(c1)OCCO2 (stereo unspecified)	?	.	.	-28%	.	.	.	.
CCOc1ccc(C(=O)N2CCC(Cc3nc(-c4cccc(OC)c4)no3)CC2)cc1	?	i	7.1µM*	?	9.7µM*	12µM*	-1%	9.7µM*
COc1cc2cc(CN3CCC(N(C)C)C3)c(-c3cccc(Cl)c3)nc2cc1OC (stereo unspecified)	?	?	-1%	?	.	.	.	.
COCc1cc(C[C@@H]2C[C@H](NCc3ccccc3O)C2(C)C)no1	-22%[138 µM]	i	5%[70.6 µM]	-15%[172 µM]	.	.	.	.
Cc1nn(-c2ccccc2)c2c1C(C1CC1)N(C1CCN(C(=O)c3ccc(Cl)cc3)CC1)C2=O (stereo unspecified)	-16%	.	.	-4%	.	.	.	.
O=C1NN=C(c2cccnc2)C12CCN([S+](=O)([O-])c1cccc(C(F)(F)F)c1)CC2	?	i	?	?	22µM*	22µM*	2%	24µM*
COc1ccc(-c2noc(CC3CCN(C(=O)c4ccc(OC)c(OC)c4)CC3)n2)cc1	?	i	3.5µM*	?	6.9µM*	6.9µM*	0%	5.4µM*
